Compound activity from PubChem.
Only some compounds are listed: those with a hit (about 19% of all), similar ones and a draw of the others.
ELG1 repair inh: blocks ELG1-dependent DNA repair in HEK293T cells; Potency, µM (titrated, usually from 46.1 µM), without a hit: at the highest dose activity change, negative = inhibition, most hits filed as inhibitors; AID 504467; HEK293T ELG1-luciferase reporter, luminescence, 16 h; DNA damage induced by 5-fluorouridine; 330,000 compounds, 2.3% hits; further: potency means the concentration at half of the fitted maximal effect; nearly all actives have a fitted effect of over 55% in size
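Cells (2,000 per well) received 5-fluorouridine plus test compound or DMSO and were incubated 16 hr at 37 °C, 5% CO2. Luciferase activity was read by luminescence 30 min after ONE-Glo addition; signal suppression marked inhibition of damage-induced ELG1 function.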
TDP1 block: blocks human tyrosyl-DNA phosphodiesterase 1; Potency, µM (series often up to 130 µM), without a hit: at the highest dose activity change, negative = inhibition, hits mostly inhibitors; Q9NUW8; recombinant TDP1, AlphaScreen DNA substrate cleavage; AID 485290; 350,000 compounds, 0.28% hits; further: potency means the concentration at half of the fitted maximal effect; nearly all actives have a fitted effect of over 40% in size
Target sequence (Q9NUW8 whole entry, looked up): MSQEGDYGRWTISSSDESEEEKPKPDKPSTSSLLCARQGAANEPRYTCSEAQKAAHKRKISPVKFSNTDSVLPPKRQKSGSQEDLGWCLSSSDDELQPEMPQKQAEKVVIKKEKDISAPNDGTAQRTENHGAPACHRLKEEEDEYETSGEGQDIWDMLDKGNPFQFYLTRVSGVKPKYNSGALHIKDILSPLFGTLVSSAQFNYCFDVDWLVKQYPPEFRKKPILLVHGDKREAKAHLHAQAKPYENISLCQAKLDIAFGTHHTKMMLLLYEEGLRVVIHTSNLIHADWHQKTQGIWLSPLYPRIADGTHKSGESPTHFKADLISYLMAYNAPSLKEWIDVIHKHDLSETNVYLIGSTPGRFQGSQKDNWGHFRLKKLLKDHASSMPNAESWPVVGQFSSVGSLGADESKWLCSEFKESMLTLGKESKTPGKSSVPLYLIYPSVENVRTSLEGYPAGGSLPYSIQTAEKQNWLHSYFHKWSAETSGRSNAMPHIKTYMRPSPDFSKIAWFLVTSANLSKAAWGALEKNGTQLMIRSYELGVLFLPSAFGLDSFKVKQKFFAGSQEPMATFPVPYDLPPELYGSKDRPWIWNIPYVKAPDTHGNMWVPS
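Compounds were preincubated with Tdp1 (1 nM final) for 15 min at room temperature before substrate (15 nM final) started a 5 min reaction; beads (10 ug/ml final) were then added for 10 min before AlphaScreen detection.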
Giardia killer: kills Giardia lamblia; 340,000 compounds, 0.15% hits; activity change, % at 7.66 µM, hits read low; Giardia lamblia trophozoite viability; in the data active means activity change below about -80%; inconclusive means between about -30% and that limit;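 further: parasites exposed to compound for two days anaerobically before the ATP read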
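ATP-content bioluminescence gauges trophozoite survival. Cells (100/well) receive compound and incubate anaerobically for 48 hrs at 37 deg C; detection reagent follows for 15-30 min at room temperature.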
TDP1 cell CPT: growth inhibition of DT40 Tdp1-/-;hTDP1 cells with camptothecin (screen for TDP1 inhibitors); Potency, µM (highest dose often 46.2 µM), for inactives: at the top dose activity change, negative = growth inhibition, usual class: inhibitors; 420,000 compounds, 12% hits; AID 686979; chicken DT40 Tdp1-/-;hTDP1 cells + 20 nM CPT, ATP luminescence, 48 h; further: potency means the concentration at half of the fitted maximal effect; nearly all actives have a fitted effect of over 55% in size
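Chicken DT40 Tdp1-/- cells stably complemented with human TDP1 were seeded at 400 cells/well in medium containing 20 nM camptothecin, exposed to pin-transferred compounds, and grown at 37 °C for at least 48 hr. Viability was read as ATP luminescence.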
DT40 TDP1 no CPT: qHTS for Inhibitors of human tyrosyl-DNA phosphodiesterase 1 (TDP1): qHTS in cells in absence of CPT; Potency, µM (titrated, usually from 46.2 µM), inactives show top-dose activity change, negative = growth inhibition, usual class: inhibitors; DT40 Tdp1-/- hTDP1 cells, no CPT, ATP luminescence, 48 h; 420,000 compounds, 15% hits; AID 686978, 2013; further: potency means the concentration at half of the fitted maximal effect; nearly all actives have a fitted effect of over 55% in size
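Growth kinetics read by CellTiter-Glo luminescence after ≥48 hr at 37 °C. Cells: DT40 Tdp1-/- stably carrying human TDP1, 400 per well, compound exposure in the absence of CPT (DMSO vehicle).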
IL-1B inflam inh: inhibitors of inflammasome signaling (IL-1 beta secretion) | THP-1 LPS/ATP IL-1B secretion, AlphaLISA, 16 h; stronger effect = lower value | activity change, % at 57.5 µM | 360,000 compounds, 4.7% hits | AID 743279; in the data active means activity change below about -50%; inconclusive means mostly about -30% to -49%
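Secreted IL-1B measured by AlphaLISA bead assay after 16 h compound exposure of THP-1 cells; compounds (final up to 57.5 uM) added 1 h before LPS (250 ng/mL) and ATP (1.25 mM) stimulation; lower signal means less secretion.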
Active calls of the source: *; ? = inconclusive; · = no result shown; [ ] = remark or other dose. Unless noted, the call rests on the fitted dose curve; in most records, active means well fitted curve in the direction sought with a large enough effect; inconclusive means small, poorly fitted or top-dose-only effect, or another doubt; inactive means no such curve, though single readings can be large; an effect the other way counts as inactive or inconclusive. On the % scale 0 is the no-effect control and ±100 the full control effect.

SMILES | ELG1 repair inh | TDP1 block | Giardia killer | TDP1 cell CPT | DT40 TDP1 no CPT | IL-1B inflam inh
O=S1(=O)N(CCN2CC=C(c3c[nH]c4cc(F)ccc34)CC2)c2cccc3c2N1CCC3 | ? | 18%[56.1 µM] | 12 | 9.2µM* | 16µM* | -59*
O=C(O)CCC1NCC2CC1CN1CCCCC21 (stereo not given) | · | 6%[56.1 µM] | · | -10% | -2% | ·
CCCCCCCCCCCCCCCC[N+](C)(C)C | -3% | 9% | 11 | 2.3µM* | 1.8µM* | -14
COc1cccc(NC(=O)C2CCN(S(=O)(=O)c3cc(-c4noc(C)n4)ccc3C)CC2)c1 | · | 0% | · | 18µM* | 18µM* | ·
CN(C)c1ccc(CNC(=O)Cn2c(=O)oc3cc(S(=O)(=O)N4CCCCCC4)ccc32)cc1 | · | 8% | · | 12µM* | -28% | ·
O=C(Nc1ccc(OC(F)(F)F)cc1)Oc1ccccc1N1CCCCC1 | 1% | 1% | -7 | ? | ? | -7
CCOc1ccc(N=Cc2c(O)n(CCc3ccc(OC)c(OC)c3)c(=O)[nH]c2=O)cc1 | -13% | 4% | 3 | ? | 16µM* | 9
CCOCN(C(=O)CCl)c1c(C)cccc1CC | ? | 4% | -23 | ? | ? | -60*
Cc1ccc(-c2cc(-c3ccc(C)cc3)[n+](-c3ccccc3)c(-c3ccc(C)cc3)c2)cc1 | ? | 5% | 3 | 0.52µM* | 0.37µM* | -99*
O=CN1CC2CC(C1)c1cccc(=O)n1C2 (stereo not given) | · | 2% | · | 2% | -5% | ·
CCCCc1ccc(NC(=O)c2ccc3c(c2)CCN3S(=O)(=O)CC)cc1 | · | 9% | · | 7.3µM* | 3.7µM* | ·
ClC1=C(Cl)C(Cl)=C(Cl)C1=C/C=C/c1ccccc1 | ? | 8% | -7 | 5.2µM* | 3.3µM* | 13
CCc1ccc(-c2nc(CSCC(=O)N3CCN(c4ccc(F)cc4)CC3)c(C)o2)cc1 | · | 3% | · | 21µM* | ? | ·
O=C1NC(=O)N(Cc2ccco2)C(=O)/C1=C/c1cccn1CCOc1ccccc1Cl | ? | 0% | -19 | -22% | -7% | ?
NC(Cc1ccc(O)cc1)C(=O)NN=Cc1ccc(N(CCCl)CCCl)cc1 (stereo not given) | · | · | -20 | 8.2µM* | 13µM* | -2
CSC1=NP(=S)(SC)N2CCCC2=C1C#N (stereo not given) | -5% | 3% | -13 | -22% | -11% | 8
CCOc1ccc(CN2CCN(C(=O)Cc3ccccc3)CC2)cc1 | -9% | · | 27 | -22% | -24% | -11
CCN(CC)C(=O)c1ccc2c(c1)C1C(Cl)C(Sc3ccccc3[N+](=O)[O-])CC1C(C(=O)O)N2 (stereo not given) | -27% | 3% | 10 | ? | 21µM* | ?
CN1CCc2cc(O)cc3c2[C@H]1Cc1ccc(O)c(O)c1-3 | · | · | 12 | 1.6µM* | 2.6µM* | -17
O=C(CCCN1CCC(n2c(=O)[nH]c3ccccc32)CC1)c1ccc(F)cc1 | -7% | 10%[21 µM] | -23 | ? | ? | -28
Cc1nn(CC(C)C)c(Cl)c1C(=O)NC1CCC(C)CC1 (stereo not given) | ? | · | -22 | 7% | -9% | 33
C[C@H]1CCCC=CC2C[C@H](O)C[C@@H]2[C@H](O)C=CC(=O)O1 (stereo not given in full) | · | · | · | 0.028µM* | 0.15µM* | ·
CN1C2CCC1CC(OC(c1ccc(F)cc1)c1ccc(F)cc1)C2 (stereo not given) | · | 5% | · | 6.5µM* | 7.3µM* | ·
CC12C=CC(=O)C=C1CCC1C2=CCC2(C)C1CC[C@@H]2C(=O)CN1CCN(c2cc(N3CCCC3)nc(N3CCCC3)n2)CC1 (stereo not given in full) | · | 15% | · | · | · | ·
O=C(N/N=C/c1cc(Br)c(Br)s1)c1ccncc1 | ? | 6% | 1 | 13µM* | 9.2µM* | 60
SMILES | ELG1 repair inh | TDP1 block | Giardia killer | TDP1 cell CPT | DT40 TDP1 no CPT | IL-1B inflam inh
CCOC(=O)c1c(C)n(Cc2ccc3c(c2)OCO3)c2ccc(O)cc12 | ? | 8% | 17 | ? | ? | 45
C[C@@H]1CN([C@@H](C)CO)C(=O)c2c(c3ccccc3n2C)-c2ccccc2CO[C@H]1CN(C)S(=O)(=O)c1ccc(C#N)cc1 | · | · | · | 5% | ? | -21
Cc1cc(N2C(=O)CC(N3CCC(n4c(=O)[nH]c5ccccc54)CC3)C2=O)no1 (stereo not given) | 10% | 5% | 4 | ? | ? | 0
C[C@H]1C[C@H](C)C(=O)[C@@H]([C@H](O)CC2CC(=O)NC(=O)C2)C1 | · | -9%[56.1 µM] | · | 0.13µM* | 0.084µM* | ·
CCN(CC)C(=O)COc1cc(C)cc2oc(=O)c3c(c12)CCCC3 | ? | · | -6 | ? | ? | -50*
Cc1noc(C)c1C(=O)N1CCC2(CCCN(CC(C)C)C2)CC1 | · | · | · | 20% | 2% | ·
O=C1CN=C(c2cc([N+](=O)[O-])ccc2Cl)c2cc([N+](=O)[O-])ccc2N1 | · | · | 4 | 0% | -19% | -12
O=[N+]([O-])c1ccc(S(=O)(=O)N2CCn3cccc3C2c2ccccc2F)cc1 (stereo not given) | · | 13% | · | ? | 16µM* | ·
CCN(CC)CCOC(=O)C(C)(c1ccccc1)c1ccccc1 | · | 1% | · | ? | ? | ·
COC(=O)C1=C(c2cccc(OCc3ccccc3)c2)C[C@@H]2CC[C@H]1N2C(=O)NC1CCN(Cc2ccccc2)CC1 | -7% | 5% | 3 | 6.5µM* | 6.5µM* | -63*
COC(=O)C1=C(c2ccc(OC(F)(F)F)cc2)C[C@@H]2CC[C@H]1N2C(=O)NC1CC1 | 1% | 0% | -6 | 21µM* | 15µM* | 22
CC1=C(O)C(=O)[C@H]2O[C@@H]2C1=O | · | 4%[56.1 µM] | · | 7.5µM* | 11µM* | ·
OCCCBr | · | 3% | · | 5%[92.5 µM] | 0%[92.5 µM] | ·
